According to PubChem BioAssay (NCI):
This is part of a sample that, as a whole, favours compounds with a hit. Of some 83,000 tested, about 20% had one in any assay.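 Values shown are percent growth following 48 h exposure of cells in 96-well plates to a single concentration of compound; below 10 was considered active.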 Active and inactive are the calls of the source.

What was measured:
Test in all cases: NCI-60 one-dose screen, 48 h (100 = growth as untreated, 0 = no growth, -100 = all killed)
Details in all cases: 10 µM unless noted
[1] = tested on: NCI-H23 lung
[2] = tested on: NCI-H226 lung
[3] = tested on: NCI-H322M lung
[4] = tested on: HOP-62 NSCLC
[5] = tested on: NCI-H460 lung
[6] = tested on: HOP-92 NSCLC
[7] = tested on: A549/ATCC NSCLC
[8] = tested on: 786-0 renal
[9] = tested on: COLO 205 colon
[10] = tested on: DU-145 prostate
[11] = tested on: K-562 leukemia
[12] = tested on: MALME-3M melanoma
[13] = tested on: MDA-MB-231 breast
[14] = tested on: SF-268 CNS
[15] = tested on: SF-295 CNS
[16] = tested on: SF-539 CNS
[17] = tested on: M14 melanoma
[18] = tested on: RXF 393 renal
[19] = tested on: UACC-257 melanoma

Measured: growth

COc1ccc(N2CCN(CC(=O)N3CCN(c4nnc(-c5ccccc5)c(-c5ccccc5)n4)CC3)CC2)cc1
inactive: [1] 46.8% | [2] 46.2% | [3] 78.2% | [4] 64.7% | [5] 42.5% | [6] 39% | [7] 14.8% | [8] 27% | [9] 47.9% | [10] 70.5% | [11] 18.7% | [12] 64.6% | [13] 72.1% | [14] 62.6% | [15] 39.6% | [16] 53.9% | [17] 64.4%

COc1ccc(/C=C2/SC(=Nc3c(C)nn(-c4ccccc4)c3N)NC2=O)cc1
inactive: [1] 38.3% | [2] 51.1% | [3] 39.1% | [4] 53% | [5] 17.7% | [6] 53.7% | [7] 32.4% | [8] 40.5% | [9] 43.7% | [10] 43.6% | [11] 15.2% | [13] 66.3% | [18] 83.6% | [14] 58.8% | [16] 23.6% | [19] 59% | [17] 17.2%
active: [15] 8.06%

c1ccc(CN=C(NCc2ccccc2)NCc2ccccc2)cc1
active: [19] -13.2%
inactive: [1] 42.4% | [2] 51.1% | [3] 75.6% | [4] 78.6% | [5] 73.4% | [6] 48.5% | [7] 47.3% | [8] 73.1% | [9] 41.3% | [10] 66.4% | [11] 35.7% | [13] 70.8% | [18] 91.7% | [14] 63.8% | [15] 30% | [16] 93.6% | [17] 52.9%

O=C(Oc1cccc2ccccc12)c1ccccc1C(=O)c1ccccc1
active: [11] 5.05%
inactive: [1] 93% | [2] 105% | [3] 101% | [4] 101% | [5] 93.2% | [6] 54.5% | [7] 88.3% | [8] 103% | [9] 112% | [10] 99.3% | [13] 85.7% | [18] 98.3% | [14] 79% | [15] 98.5% | [16] 103% | [19] 90.4% | [17] 93.4%

CCOC(=O)c1cnc2c(C)cc(C)cc2c1NCCCN(C)C
active: [6] 4.88% | [7] 1.69% | [11] 8.6%
inactive: [1] 35.2% | [2] 36.1% | [3] 20.9% | [4] 21.4% | [5] 10.1% | [8] 29.2% | [9] 17.4% | [10] 35.4% | [12] 51% | [13] 35.7% | [14] 35.7% | [15] 29.9% | [16] 28.9% | [17] 34.2%

Clc1ccc(C2c3ccccc3-c3nccn32)c(Cl)c1 (configuration not stated)
inactive: [1] 40% | [2] 66.6% | [3] 88.1% | [4] 78.2% | [5] 88.5% | [7] 79.6% | [8] 80.8% | [9] 97.2% | [10] 92.4% | [11] 35.5% | [12] 83.8% | [13] 84.1% | [14] 99.3% | [15] 41.7% | [16] 88.5% | [19] 80.5% | [17] 65%
active: [6] -2.6%

CC[C@@H](C)/C=C(C)/C=C/C(=O)c1c(O)c(-c2ccc(O)cc2)cn(OC2CC(=O)CCC(C)OC(=O)CC2O)c1=O (some centres not stated)
inactive: [1] 26.8% | [2] 15.8% | [6] 57.7% | [7] 17.9% | [9] 67.8% | [11] 13.8% | [13] 42.6% | [18] 33.6%
active: [3] 5.13% | [4] 7.07% | [5] -19.6% | [8] -6.82% | [10] 4.8% | [14] -7.36% | [15] -22% | [16] -4.57% | [19] -2.46% | [17] -13.7%

CCOC(=O)C1C(=O)NC(C(=O)OCC)(C(=O)OCC)C1CC (configuration not stated)
inactive: [1] 112% | [2] 97.7% | [3] 119% | [4] 109% | [5] 117% | [6] 98% | [7] 97.2% | [8] 107% | [9] 114% | [10] 117% | [11] 114% | [13] 98.7% | [18] 116% | [14] 108% | [15] 113% | [16] 122% | [19] 106% | [17] 110%

Cc1nn(-c2ccccc2)cc1/C=C1\SC(N2CCCCC2)=NC1=O
inactive: [1] 104% | [2] 86.7% | [3] 100% | [4] 103% | [5] 95.2% | [6] 76.7% | [7] 90.1% | [8] 83.6% | [9] 66.9% | [10] 91.4% | [11] 32.1% | [13] 76.4% | [18] 86% | [14] 91.3% | [15] 128% | [16] 60.9% | [19] 99.3% | [17] 92.6%

C(=C1c2ccccc2-c2ccccc21)c1ccncc1
inactive: [1] 58.5% | [2] 86.8% | [3] 80.1% | [4] 56.3% | [5] 33.7% | [6] 55.9% | [7] 49.1% | [8] 58.2% | [9] 49.4% | [10] 84.9% | [11] 11.4% | [13] 44.2% | [18] 72.3% | [14] 54.8% | [15] 35.6% | [16] 56.3% | [19] 74.5% | [17] 18.7%

Cc1cc(C)c2c(N)c3cccc(C)c3nc2n1
active: [1] -28.6% | [2] -10.6% | [3] 0.65% | [4] -28.4% | [5] -1.3% | [6] -12.9% | [7] -40.9% | [8] -3.97% | [9] -18.2% | [10] 2.87% | [11] -11.1% | [12] -23.3% | [14] 9.97% | [15] 1.7% | [16] 1.42% | [17] -35.1%
inactive: [13] 14.7%

O=[N+]([O-])c1ccc(N=Nc2c(Cl)cc(O)cc2Cl)cc1
inactive: [2] 10.3% | [7] 16.4% | [9] 35.2% | [10] 11.1%
active: [1] -23.4% | [3] -11.9% | [4] 4.04% | [5] -4.31% | [6] 3.34% | [8] -20.1% | [11] 1.93% | [13] -35.6% | [18] 7.36% | [14] -5.79% | [15] -55.6% | [16] -2.1% | [19] -21.5% | [17] -30%

O=C1OC(Oc2ccccc2)(c2ccccc2)c2ccccc21 (configuration not stated)
inactive: [1] 105% | [2] 107% | [3] 128% | [4] 106% | [5] 99.1% | [6] 88% | [7] 95% | [8] 101% | [9] 112% | [10] 108% | [11] 55.3% | [13] 98.3% | [18] 120% | [14] 95.3% | [15] 150% | [16] 100% | [19] 112% | [17] 111%

COC(=O)C1(NC(=O)CNC(=O)OCc2ccccc2)CCCC1
inactive: [1] 106% | [2] 99.1% | [3] 113% | [4] 111% | [5] 111% | [6] 85.2% | [7] 95.3% | [8] 95.3% | [9] 125% | [10] 114% | [11] 98.7% | [13] 95.8% | [18] 105% | [14] 114% | [15] 117% | [16] 99.4% | [19] 106% | [17] 105%

Nc1ccc(N=Nc2ccccc2)cc1[N+](=O)[O-]
inactive: [1] 90.7% | [2] 86% | [3] 80.5% | [4] 91.9% | [5] 100% | [6] 91.7% | [7] 85.9% | [8] 107% | [9] 95% | [10] 109% | [11] 87.4% | [13] 65.8% | [18] 104% | [14] 85.3% | [15] 113% | [16] 92.6% | [19] 103% | [17] 104%

COc1cc(-c2n[nH]nc2-c2ccccn2)cc(OC)c1OC
inactive: [1] 98.2% | [2] 90.3% | [3] 95.8% | [4] 97.5% | [5] 104% | [6] 86.3% | [7] 65.6% | [8] 96.4% | [9] 119% | [10] 112% | [11] 90.6% | [12] 90.5% | [13] 98.3% | [14] 114% | [15] 115% | [16] 104% | [17] 113%

COC(=O)CC1=C(c2ccc([N+](=O)[O-])cc2)CCC1=O
inactive: [1] 100% | [2] 94% | [3] 115% | [4] 102% | [5] 103% | [6] 89.5% | [7] 94.7% | [8] 104% | [9] 98.2% | [10] 101% | [11] 98.7% | [13] 102% | [18] 110% | [14] 101% | [15] 100% | [16] 97% | [19] 109% | [17] 109%
